Source: PubChem BioAssay AID624202 (National Center for Advancing Translational Sciences (NCATS), 2012)
In all, about 380,000 compounds went through this assay and about 4,000 (1.1%) were called active. A call without a number means that no potency is given here. About 3% were inconclusive and are not listed. The call rests on the fitted dose curve; in most records, active means well fitted activation curve with a large enough effect; inconclusive means small, poorly fitted or top-dose-only effect; inactive means no such curve, though single readings can be large or run the other way. The sample as a whole holds a higher share of actives than the screen did.

assay: qHTS Assay to Identify Small Molecule Activators of BRCA1 Expression; conditions: MCF7-BRCA1-FFLuc reporter, luminescence, 48 h; series mostly up to 46.1 µM; further: nearly all actives have a fitted effect of over 80% in size
From the text: Functionally, BRCA1 has been implicated in a wide array of cellular activities, including DNA damage repair, cell-cycle checkpoint control, growth inhibition, apoptosis, transcriptional regulation, chromatin remodeling, protein ubiquitylation, and mammary stem cell self-renewal and differentiation. Reduction in BRCA1 levels is associated with an increase in tumor growth and resistance to anti-estrogenic agents, such as tamoxifen, while an increase in BRCA1 expression leads to cell growth arrest and apoptosis. […] The frequent loss of BRCA1 expression in invasive breast cancers in the absence of somatic mutation has been attributed to numerous mechanisms, including hypermethylation of the BRCA1 promoter, exaggerated ubiquitylation of BRCA1 protein, and improper intracellular localization. […] Basal-like breast cancers (BLBCs) are associated with an aggressive clinical course, resistance to chemotherapy, and typically lack expression of estrogen receptor (ER), progesterone receptor (PR), and epidermal growth factor receptor 2 (HER2). BLBCs account for 10-17% of all breast cancers, have few therapeutic options, and are considered the biggest unmet need in the treatment of breast cancer. Conversely, tumors which maintain expression of functional BRCA1 are almost uniformly luminal type cancers, and are accordingly associated with more indolent clinical courses, responsiveness to endocrine therapies, and improved survival.
As such, it is possible that an increase in BRCA1 expression would enable cellular differentiation and restore tumor suppressor function, resulting in delayed tumor growth and less aggressive, more treatable breast cancers. The long term goal of this proposal is to develop a novel prevention or therapeutic agent for breast cancer patients. To accomplish this goal, the overall objective of this proposal is to access the resources provided by the NIH Molecular Libraries Roadmap Initiative and the Molecular Libraries Probe Production Centers Network (MLPCN) to discover and develop new chemical activator probes that will increase BRCA1 expression and function.
NIH Molecular Libraries Probe Production Network [MLPCN]
NIH Chemical Genomics Center [NCGC]
PI Name: Lisa Harlan-Williams, University of Kansas Medical Center
5microl of MCF7-BRCA1-FFLuc cell suspension (400 cells/microl in phenol-red free MEM) are dispensed into Greiner white solid bottom 1536-well assay plates, yielding a final well density of 2000 cells/well. Plates are incubated for 2 hours at 37 degrees C in 5% humidified CO2 to allow cell attachment. Compounds are then transferred via Kalypsys pin tool equipped with 1536-pin array (10nl slotted pins, V&P Scientific, San Diego, CA). The plates are then incubated at 37 degrees C in 5% humidified CO2 for 48 hours. The NCGC in-house luciferase substrate reagent, Buglite, is then added (2.5microl) and plates incubated for 15 minutes, before being transferred to a ViewLux high-throughput CCD imager (PerkinElmer) wherein single end-point measurements of luminescence are acquired using a clear filter. The positive control compound, genistein, will be pinned into dedicated control columns on each plate, including a 16-point 1:3 titration in duplicate, as well as a 10microM maximum activation control, allowing for the normalization of screening activity. DMSO will be pinned into a separate column as a negative control.
All screening operations will be performed on a fully integrated robotic system (Kalypsys, San Diego, CA) containing one RX-130 and two RX-90 anthropomorphic robotic arms (Staubli, Duncan, SC). Library plates will be screened starting from the lowest and proceeding to the highest concentration. Vehicle-only plates, with DMSO being pin-transferred to columns 5-48, will be inserted uniformly at the beginning and the end of each library in order to monitor and record any shifts in the background, which can be affected by reagent dispensers or loss in enzyme activity over time. […]
Potency means the concentration at half of the fitted maximal effect.

Structure (SMILES)	Potency
COc1ccc(Cl)cc1NC(=O)CSc1nc(-c2cccs2)cc(C(F)(F)F)n1	inactive
CCc1nn(CC(=O)NCC(C)c2ccccc2)c(=O)c2cc3occc3n12 (stereo not drawn)	inactive
COC(=O)c1c(NC(=O)CCCOc2ccccc2)sc2c1CCC(C)C2 (stereo not drawn)	inactive
CC1CN(C(=O)c2cc(COc3c(F)cccc3F)on2)CCN1C (stereo not drawn)	inactive
N#Cc1ccccc1NC(=O)c1cccc(COc2ccc(Cl)cc2Cl)c1	inactive
COc1ccccc1C(=O)Nn1cnnc1	inactive
CC(C)(C)c1ccc(OC2=CS(=O)(=O)c3ccccc32)cc1	12.6 µM (active)
C/C(Cc1ccccc1)=N\NC(=O)CNC(=O)c1ccc2c(c1)OCCO2	inactive
O=C(Nc1ccc2c(c1)OCCO2)C1CCCN(c2ncccn2)C1 (stereo not drawn)	10 µM (active)
O=C(CSc1nc2ccccc2o1)N1CCN(c2ccccc2)CC1	inactive
CCOC(=O)CSc1nnc(CNc2ccc(F)cc2)o1	inactive
O=C(Nc1ccc2nc3n(c(=O)c2c1)CCCC3)c1ccc(Cl)nc1	inactive
CCN(CC)C(=O)CSc1nnc(-c2cccc(OC)c2)o1	11.2 µM (active)
COc1ccc(-c2noc(CSc3nc4ccc(C)cc4[nH]3)n2)cc1	inactive
Cn1c(=O)c2c(nc(Oc3ccc(C#N)cc3)n2Cc2ccc(Cl)cc2Cl)n(C)c1=O	inactive
COc1cccc(NC(=O)CN(C)C(C)C(=O)Nc2ccc(C#N)cc2)c1 (stereo not drawn)	inactive
O=C(NCc1ccco1)c1sc2cccc(F)c2c1Cl	inactive
CCN(CCCNC(=O)c1cc2cc3cc(OC)ccc3nc2s1)c1ccccc1	inactive
COc1ccc(NC(=O)Nc2cccc(-c3noc(C)n3)c2)cc1	inactive
Cc1ccc2c(c1)N(CC(=O)NCC1CCCO1)C(=O)CO2 (stereo not drawn)	inactive
Cc1nn(C)cc1C(=O)NNC(=S)Nc1ccc(Cl)cc1	inactive
COc1ccc2c(c1OC)C(=O)N(c1ccc(O)cc1)C2	4.47 µM (active)

Structure (SMILES)	Potency
O=C(Nc1ccc2ccccc2c1)Nc1ccc2snnc2c1	inactive
COc1cccc(C(=O)NCC(=O)OCc2cc(=O)n3ccsc3n2)c1	inactive
O=c1c(-c2ccccc2)coc2cc(O)ccc12	12.6 µM (active)
Cc1cc(C)c2nc(NC(=O)C3CCCO3)sc2c1 (stereo not drawn)	15.8 µM (active)
CCN(CC)c1ccc(C(=O)OCC(=O)c2ccco2)cc1	8.91 µM (active)
COc1cccc(/C(C)=N/Nc2ncc(Cl)cc2Cl)c1	10 µM (active)
OC[C@@H]1O[C@H](n2cnc3c(SCc4ccccc4)ncnc32)[C@H](O)[C@H]1O	inactive
Cc1ccc(-c2nnc(CN3CCN(C)CC3)o2)cc1	inactive
CCCCOc1ccc(C(=O)NO)cc1	inactive
CCOc1cccc(OCCCOc2cccc3cccnc23)c1	inactive
CCC(=O)Nc1ccc(C(=O)Nc2cccc(OC)c2)cc1	12.6 µM (active)
Cc1ccc(OCCCC(=O)Nc2ccc3c(c2)OCCO3)cc1	inactive
CN(C)c1ccc(C=Nc2ccc(/C=C/c3ccnc4ccccc34)cc2)cc1	inactive
COc1cccc(CNC(=O)c2n[nH]c3ccccc23)c1	11.2 µM (active)
CC1(C)CC(=O)C=C(c2ccc(COC(=O)c3cc(F)cc(F)c3)cc2)C1=O	inactive
CN(c1ccccc1)S(=O)(=O)c1ccc(C(=O)NCCc2ccccc2)cc1	inactive
O=C(CSc1nc2ccccc2o1)N/N=C/c1ccccc1C(=O)O	inactive
Cn1c(SCC(=O)c2ccc(F)cc2)nnc1-c1ccccn1	inactive
OCC(O)C(O)C(O)C(O)C=Nc1ccc(/C=C/c2ccnc3ccccc23)cc1 (stereo not drawn)	inactive
COc1cccc(C(=O)Nc2ccc3nc4n(c(=O)c3c2)CCCCC4)c1	4.47 µM (active)
CSc1ccc(/C=C/C(=O)NC23CC4CC(CC(C4)C2)C3)cc1	11.2 µM (active)
COc1cc(CN2CCC(C(N)=O)CC2)ccc1OCc1ccccc1	11.2 µM (active)

Structure (SMILES)	Potency
COCCN(C(=O)c1ccco1)c1nnc(-c2ccc(OC)cc2)s1	7.08 µM (active)
CCCNC(=O)c1ccc(Cn2c(SCC(N)=O)nc3ccccc3c2=O)cc1	inactive
Cc1ccc(Cn2c(=O)n(CCCC(=O)NCc3ccccc3Cl)c(=O)c3ccccc32)cc1	inactive
Cc1ccc(CSc2nnc(-c3cnccn3)n2C)cc1	inactive
Cc1ccnc(NC(=O)c2ccc(NC(=O)c3ccco3)cc2)c1	11.2 µM (active)
CCCCn1c(CNC(=O)C23CC4CC(CC(C4)C2)C3)nnc1SCC(=O)Nc1ccc(C)cc1	inactive
O=C(NC1CCN(Cc2ccccc2)CC1)c1ccc(Cn2c(=O)c3ccccc3n(Cc3cccc(F)c3)c2=O)cc1	inactive
O=C(Nc1c(-c2ccc(F)cc2)nc2ccccn12)c1cccc(F)c1	inactive
COc1ccc(Cn2c(=O)[nH]c3cc(C(=O)N4CCN(C(=O)c5ccco5)CC4)ccc3c2=O)cc1	inactive
CCOC(=O)c1cccc(NS(=O)(=O)c2cc(-c3cnc(C)o3)ccc2OC)c1	inactive
O=C(COc1ccccc1Cl)N1CCCCCCC1	inactive
CCSc1ccccc1C(=O)Nc1ccc2c(c1)OCO2	11.2 µM (active)
COc1ccccc1-c1cc2nc(C)c(CCC(=O)NC3CCCCC3)c(C)n2n1	inactive
O=C(NCCc1ccccc1)C1CC1	inactive
CCCNC(=O)CCc1c(C)nc2c(c(C)nn2-c2ccc(C)cc2)c1C	inactive
COc1cccc(NC(=O)COc2cccnc2[N+](=O)[O-])c1	inactive
CN(C)c1ccc(N/C=C/C(=O)C(F)(F)F)cc1	inactive
Cc1ccc(/C=N/NC(=O)Cn2ccc(C(F)(F)F)n2)o1	inactive
COc1ccccc1CNCc1ccc(C(=O)O)s1	inactive
OC(c1ccccc1)(c1ccccc1)C1CCN(CCCOc2ccccc2)CC1	inactive
O=C(Nc1cccc([N+](=O)[O-])c1)N1CCc2ccccc2C1	10 µM (active)
Cc1ccc(C)c(N2CCN(C(=O)CN3C(=O)COc4ccc(S(=O)(=O)N5CCCCCC5)cc43)CC2)c1	inactive

Structure (SMILES)	Potency
Cc1ccc2c(c1)c1c(c(=O)n(-c3ccccc3)c(=O)n1CC(=O)c1ccc(Cl)cc1)n2C	inactive
Cc1cc(/C=C2/SC(=O)N(CC(=O)OC(C)C)C2=O)c(C)n1C	2.51 µM (active)
O=C1N/C(=N\N=C\c2ccco2)SC1Cc1ccc(F)cc1 (stereo not drawn)	inactive
Cc1cc(C(=O)Nc2nnc(C3CC3)s2)c(C)s1	3.55 µM (active)
O=C(NCCC1=CCCCC1)c1ccc2c(c1)N(Cc1ccccc1F)C(=O)c1ccccc1S2(=O)=O	inactive
CCn1cc(C(=O)NCCc2ccccc2)c(=O)c2cc(S(=O)(=O)N3CCCCCC3)ccc21	inactive
CCc1nc2onc(C)c2c(=O)n1CC(=O)O	inactive
CC(C)(C)NC(=O)CSc1nc(-c2ccc(F)cc2)cc(C(F)(F)F)n1	inactive
COc1ccc(-c2noc(CSc3nc(C)cc(=O)[nH]3)n2)cc1OC	inactive
O=C1Oc2ccccc2C(=O)/C1=C/c1ccccc1O	inactive
Cc1ccc(NC(=O)CN2C(=O)CC(C)Sc3ccccc32)c(C)c1 (stereo not drawn)	inactive
CCc1nn(CCCC(=O)NCc2ccccc2OC)c(=O)c2cc3occc3n12	inactive
COc1cc(-c2noc(-c3ccc(N4CCCC4)c([N+](=O)[O-])c3)n2)cc(OC)c1OC	inactive
Cc1cccc(NC(=O)c2nnn(CC(=O)Nc3ccc(C(C)C)cc3)c2N)c1C	inactive
Cc1ccc(C)c(CN2C(=O)c3ccccc3S(=O)c3ccc(C(=O)N4CCOCC4)cc32)c1 (stereo not drawn)	inactive
COc1ccc(C2Nc3ccc(NC(=O)COC(C)=O)cc3C(=O)N2Cc2ccccc2)cc1COc1ccc(NC(C)=O)cc1 (stereo not drawn)	inactive
CCOc1ncccc1C(=O)Nc1ccc2c(c1)OCCO2	inactive
COc1ccc(/C=C/c2ccccn2)cc1OC	inactive
CCC(=O)N1CCc2cc(CNC(=O)Nc3ccccc3Cl)ccc21	inactive
CCn1c(=O)c2cc(C(=O)NCCc3ccc(Cl)cc3)sc2c2ccccc21	inactive
O=C(NC1CCCC1)C(=O)c1c[nH]c2ccccc12	11.2 µM (active)
CCCN(C(=O)Cn1cc(S(=O)(=O)N2CCN(c3ccccc3F)CC2)c2ccccc2c1=O)c1cccc(C)c1	inactive

Structure (SMILES)	Potency
CS(=O)(=O)N1CCc2cc(C(=O)Nc3ccccc3)ccc21	inactive
CC1(C)CC(=O)C=C(c2ccccc2CO)C1=O	inactive
O=c1cc2nc(-c3ccccc3)nc(SCCOc3ccc(Cl)cc3)n2[nH]1	inactive
CC(C)C[C@H](NC(=O)NCCc1ccc(Cl)cc1)C(=O)O	inactive
CNC(=O)c1sc(Nc2ccc(OCc3ccccc3)cc2)nc1C	inactive
CC(=O)Nc1ccc(C=Cc2ccc([N+](=O)[O-])cc2)cc1	1.78 µM (active)
CSc1nn(Cc2cccc(C)c2)c(N)c1S(=O)(=O)c1ccccc1	inactive
CC1=C(C(=O)OCC2CCCCC2)C(c2c(F)cccc2Cl)CC(=O)N1 (stereo not drawn)	inactive
COc1ccc(Cl)cc1C(=O)Nc1ccc(N(C)C(C)=O)cc1	inactive
CN(C)c1ccc(C(CC(=O)O)C(=O)O)cc1 (stereo not drawn)	inactive
O=C(Nc1ccc(Cl)cc1)c1cnn2c1NC(=C1CC1)C=C2C(F)F	inactive
COc1ccc(C(=O)CSc2nnnn2C)c(OC)c1	inactive
COc1ccc(Cl)cc1N(C)C(=O)c1cc2c(=O)oc3ccc(C)cc3c2s1	inactive
CCOC(=O)c1ccc(N2C(=O)c3n[nH]c(-c4ccco4)c3C2c2ccc(O)cc2)cc1 (stereo not drawn)	inactive
N#Cc1cccc(CSc2ncnc(N)n2)c1	inactive
O=C(CCS(=O)(=O)c1ccccc1)NC1CCCC1	10 µM (active)
CCOc1ccc(N(C)S(=O)(=O)c2cc(-c3cnc(C)o3)ccc2OC)cc1	inactive
O=C(COc1cccc(-n2cnnn2)c1)NCCC1=CCCCC1	inactive
O=C(NCc1ccccc1Cl)C1CCCO1 (stereo not drawn)	inactive
Cc1ccc(Cc2nc(-c3cccc(C)c3)no2)cc1	7.94 µM (active)
